{
  "source": "PubChem BioAssay (NCI)",
  "note": "“And” between values parts separate entries of the source, which are not always exact repeats. Equal entries are not always repeated. The panel holds about 83,000 compounds, 20% with a hit somewhere; the sample as a whole holds those more often.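 Treatment: one concentration, 48 hours, 96-well format. Scoring: percent growth, with anything below 10 considered active.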 The source made the active and inactive calls.",
  "data": [
    {"system": "HCT-15 colon", "assay": "NCI-60 one-dose screen, 48 h (100 = growth as untreated, 0 = no growth, -100 = all killed)", "conditions": "10 µM unless noted", "values": [
      {"smiles": "COc1ccc(-c2[nH]c3ccccc3c2-c2ccc(OC)cc2)cc1", "growth": "39.8% (inactive)"},
      {"smiles": "COc1ccc(/C=N\\Nc2nc(SCC(C)C)nc(-c3ccc(OC)cc3)c2C#N)cc1", "growth": "71% (inactive)"},
      {"smiles": "CN(C)C(=O)c1cc2cnc(Nc3ccc(-c4csc5c(=S)cc(N6CCOCC6)oc45)cc3)nc2n1C1CCCC1", "growth": "7.32% (active)"},
      {"smiles": "O=C(Nc1ccc2ncsc2c1)c1csc(Nc2ccc3[nH]ncc3c2)n1", "growth": "26% (inactive)"},
      {"smiles": "NS(=O)(=O)c1ccc(C(=O)N=Nc2c(O)[nH]c3c(F)cccc23)cc1", "growth": "105% (inactive)"},
      {"smiles": "C/C=C(\\C)C(=O)N[C@H]1CC[C@]2(C)C3CC[C@@]4(C)C(CC[C@@H]4C(C)N(C)C)C3CCC2[C@H]1OC(C)=O", "note": "(stereo not given in full)", "growth": "-78.4% (active)"},
      {"smiles": "CC(=O)N1N=C(c2ccc(Nc3nc(Nc4ccc(F)cc4)nc(Nc4ccc(Cl)cc4)n3)cc2)CC1c1ccc(N(C)C)cc1", "note": "(stereo not given)", "growth": "38.4% (inactive)"},
      {"smiles": "ON=C1CCCCCCCC1", "growth": "105% (inactive)"},
      {"smiles": "Cc1ccc(NC(=O)c2sc3nc(C)c(C(=O)c4ccccc4)cc3c2N)cc1", "growth": "83.1% (inactive)"},
      {"smiles": "O=C(/C=C/c1ccc([N+](=O)[O-])cc1)c1ccccc1", "growth": "77.2% (inactive)"},
      {"smiles": "COc1cc(CO)cc2cc3ccccc3nc12", "growth": "106% (inactive)"},
      {"smiles": "O=C(Cc1ccc(F)cc1)c1ccccc1", "growth": "108% (inactive)"},
      {"smiles": "COc1cc(-c2[nH]ncc2Nc2ccc(Cl)cc2)cc(OC)c1OC", "growth": "59.7% (inactive)"},
      {"smiles": "CC1(Cc2ccccc2)CC2=C(C(=O)O1)C(c1ccccc1)NC(=O)N2", "note": "(stereo not given)", "growth": "106% (inactive)"},
      {"smiles": "C=CCN1C=CC(=O)[C@H](O[Si](C)(C)C(C)(C)C)[C@@H]1/C=C/c1ccccc1", "growth": "-70.7% [100 µM] (active)"},
      {"smiles": "Cc1ccc(-c2nc3nc(-c4ccc(Cl)cc4)nc(N4CCCNCC4)c3o2)cc1", "growth": "-81.5% (active)"},
      {"smiles": "CC1=C2[C@@H](CC1)[C@]1(C)O[C@@](C3CC3)(C[C@H]1OC(=O)CO)[C@H]2OC(=O)/C=C/c1ccccc1", "growth": "97% (inactive)"},
      {"smiles": "CCN1CCN(C(=O)[C@]23CC[C@@H](C)[C@H](C)[C@@H]2C2=CC[C@@H]4[C@@]5(C)CCC(=O)C(C)(C)[C@@H]5CC[C@@]4(C)[C@]2(C)CC3)CC1", "growth": "8.58% (active)"},
      {"smiles": "CCCO/N=C/c1ccccn1", "growth": "106% (inactive) and 103% (inactive)"},
      {"smiles": "CN(C)CCN1C(=O)c2c(c3c4ccccc4n4c3c3c2c2ccccc2n3C2CC(O)C(O)C4(C)O2)C1=O", "note": "(stereo not given)", "growth": "15.5% (inactive)"},
      {"smiles": "CCOC(=O)c1c(-c2ccc(C)cc2)c(C#N)c(=O)n(-c2cccc(C(F)(F)F)c2)c1N", "growth": "101% (inactive)"},
      {"smiles": "CCCCCCCCCCCCCCCC(=O)O[C@@H]1[C@@H](O)[C@@H](O)C([C@H](NC(=O)[C@@H]2C[C@@H](CCC)CN2C)[C@H](C)Cl)O[C@@H]1SC", "note": "(stereo not given in full)", "growth": "99.9% (inactive)"},
      {"smiles": "O=C1/C(=C/c2cn(-c3ccccc3)nc2-c2ccccc2)SC(=S)N1c1ccc(Cl)cc1", "growth": "73% (inactive)"},
      {"smiles": "CN(C)CCCn1c2c(c3ccc(N4CCNCC4)cc3c1=O)C(=O)c1ccccc1-2", "growth": "-36.5% (active)"},
      {"smiles": "CCOc1ccccc1NC(=O)c1cc2ccccc2cc1O", "growth": "45.4% (inactive)"},
      {"smiles": "COc1ccc(C/C(C)=C(/c2ccc(OCCN3CCCCCC3)cc2)c2ccc(OC(=O)c3ccccc3)cc2)cc1", "growth": "100% (inactive)"}
    ]},
    {"system": "HT29 colon", "assay": "NCI-60 one-dose screen, 48 h (100 = growth as untreated, 0 = no growth, -100 = all killed)", "conditions": "10 µM unless noted", "values": [
      {"smiles": "COc1ccc(C(=O)c2ccc(OC)c(OC)c2OC)cc1", "growth": "4.69% (active) and 12.7% (inactive)"},
      {"smiles": "O=C1/C(=C/c2ccccc2)CN(C(=O)C(Cl)Cl)C/C1=C\\c1ccccc1", "growth": "5.46% (active)"},
      {"smiles": "C=C(C)[C@@H]1CC[C@]2(C(=O)O)CC[C@]3(C)[C@H](CC[C@@H]4[C@@]5(C)CCC(N)C(C)(C)[C@@H]5CC[C@]43C)[C@@H]12", "note": "(stereo not given in full)", "growth": "-13.6% (active)"},
      {"smiles": "N#C/C(=C\\c1ccc(Br)cc1)n1nnc2c(F)cccc21", "growth": "-0.198% (active)"},
      {"smiles": "COC1=CC(=O)C(OC)=C(O)C1=O", "growth": "106% (inactive)"},
      {"smiles": "CC(C)(C)c1cc(NC(=O)Nc2ccc(-c3cn4c(n3)sc3cc(OCCN5CCOCC5)ccc34)cc2)no1", "growth": "-41.7% (active) and -1.96% (active)"},
      {"smiles": "COc1cccc(C2C(C#N)=C(N)Oc3cc(OCCCCCC[P+](c4ccccc4)(c4ccccc4)c4ccccc4)ccc32)c1", "note": "(stereo not given)", "growth": "-17.6% (active)"},
      {"smiles": "COc1ccc(-c2ccccc2)cc1-c1c(Nc2cc(Cl)cc(Cl)c2O)c(=O)c1=O", "growth": "44.6% (inactive)"},
      {"smiles": "Cc1ccc(S(=O)(=O)Nc2cc(Sc3ccccc3)c(O)c3ccccc23)cc1", "growth": "120% (inactive)"},
      {"smiles": "COC(=O)c1[nH]nc(OC)c1C1(C(C#N)c2nc3ccccc3s2)CCCc2ccccc21", "note": "(stereo not given)", "growth": "95.8% (inactive)"},
      {"smiles": "COc1ccc(-c2cc(-c3cccc(Cl)c3)c(C#N)c(=O)[nH]2)c(OC)c1", "growth": "118% (inactive)"},
      {"smiles": "Cc1nc(-n2[nH]c(=O)ccc2=O)sc1N=Nc1ccccc1", "growth": "110% (inactive)"},
      {"smiles": "COc1ccc(-c2csc(NC(=O)CN3CCN(CCO)CC3)n2)cc1NS(=O)(=O)c1cccc2c(N(C)C)cccc12", "growth": "20.1% (inactive)"},
      {"smiles": "COc1ccc(-c2[nH]c3ccccc3c2-c2ccc(OC)cc2)cc1", "growth": "29.8% (inactive)"},
      {"smiles": "COc1ccc(/C=N\\Nc2nc(SCC(C)C)nc(-c3ccc(OC)cc3)c2C#N)cc1", "growth": "56.4% (inactive)"},
      {"smiles": "CN(C)C(=O)c1cc2cnc(Nc3ccc(-c4csc5c(=S)cc(N6CCOCC6)oc45)cc3)nc2n1C1CCCC1", "growth": "5% (active)"},
      {"smiles": "O=C(Nc1ccc2ncsc2c1)c1csc(Nc2ccc3[nH]ncc3c2)n1", "growth": "19.4% (inactive)"},
      {"smiles": "NS(=O)(=O)c1ccc(C(=O)N=Nc2c(O)[nH]c3c(F)cccc23)cc1", "growth": "99.6% (inactive)"},
      {"smiles": "C/C=C(\\C)C(=O)N[C@H]1CC[C@]2(C)C3CC[C@@]4(C)C(CC[C@@H]4C(C)N(C)C)C3CCC2[C@H]1OC(C)=O", "note": "(stereo not given in full)", "growth": "-68.4% (active)"},
      {"smiles": "CC(=O)N1N=C(c2ccc(Nc3nc(Nc4ccc(F)cc4)nc(Nc4ccc(Cl)cc4)n3)cc2)CC1c1ccc(N(C)C)cc1", "note": "(stereo not given)", "growth": "36.8% (inactive)"},
      {"smiles": "ON=C1CCCCCCCC1", "growth": "104% (inactive) and 110% (inactive)"},
      {"smiles": "Cc1ccc(NC(=O)c2sc3nc(C)c(C(=O)c4ccccc4)cc3c2N)cc1", "growth": "102% (inactive)"},
      {"smiles": "O=C(/C=C/c1ccc([N+](=O)[O-])cc1)c1ccccc1", "growth": "50.7% (inactive)"},
      {"smiles": "COc1cc(CO)cc2cc3ccccc3nc12", "growth": "103% (inactive)"},
      {"smiles": "O=C(Cc1ccc(F)cc1)c1ccccc1", "growth": "109% (inactive)"},
      {"smiles": "COc1cc(-c2[nH]ncc2Nc2ccc(Cl)cc2)cc(OC)c1OC", "growth": "74.2% (inactive)"},
      {"smiles": "CC1(Cc2ccccc2)CC2=C(C(=O)O1)C(c1ccccc1)NC(=O)N2", "note": "(stereo not given)", "growth": "96.8% (inactive)"},
      {"smiles": "C=CCN1C=CC(=O)[C@H](O[Si](C)(C)C(C)(C)C)[C@@H]1/C=C/c1ccccc1", "growth": "-73% [100 µM] (active)"},
      {"smiles": "Cc1ccc(-c2nc3nc(-c4ccc(Cl)cc4)nc(N4CCCNCC4)c3o2)cc1", "growth": "-82.4% (active)"},
      {"smiles": "CC1=C2[C@@H](CC1)[C@]1(C)O[C@@](C3CC3)(C[C@H]1OC(=O)CO)[C@H]2OC(=O)/C=C/c1ccccc1", "growth": "89.5% (inactive)"},
      {"smiles": "CCN1CCN(C(=O)[C@]23CC[C@@H](C)[C@H](C)[C@@H]2C2=CC[C@@H]4[C@@]5(C)CCC(=O)C(C)(C)[C@@H]5CC[C@@]4(C)[C@]2(C)CC3)CC1", "growth": "-12% (active)"},
      {"smiles": "CCCO/N=C/c1ccccn1", "growth": "96.8% (inactive) and 93.4% (inactive)"},
      {"smiles": "CN(C)CCN1C(=O)c2c(c3c4ccccc4n4c3c3c2c2ccccc2n3C2CC(O)C(O)C4(C)O2)C1=O", "note": "(stereo not given)", "growth": "6.62% (active)"},
      {"smiles": "CCOC(=O)c1c(-c2ccc(C)cc2)c(C#N)c(=O)n(-c2cccc(C(F)(F)F)c2)c1N", "growth": "111% (inactive)"},
      {"smiles": "CCCCCCCCCCCCCCCC(=O)O[C@@H]1[C@@H](O)[C@@H](O)C([C@H](NC(=O)[C@@H]2C[C@@H](CCC)CN2C)[C@H](C)Cl)O[C@@H]1SC", "note": "(stereo not given in full)", "growth": "111% (inactive)"},
      {"smiles": "O=C1/C(=C/c2cn(-c3ccccc3)nc2-c2ccccc2)SC(=S)N1c1ccc(Cl)cc1", "growth": "99.1% (inactive)"},
      {"smiles": "CN(C)CCCn1c2c(c3ccc(N4CCNCC4)cc3c1=O)C(=O)c1ccccc1-2", "growth": "-52.4% (active)"},
      {"smiles": "CCOc1ccccc1NC(=O)c1cc2ccccc2cc1O", "growth": "99.8% (inactive)"},
      {"smiles": "COc1ccc(C/C(C)=C(/c2ccc(OCCN3CCCCCC3)cc2)c2ccc(OC(=O)c3ccccc3)cc2)cc1", "growth": "89.9% (inactive)"}
    ]}
  ]
}
